# Measurements from PubChem BioAssay (NCATS).
# Several values for one entry are separate records, joined by “and”; a condition that tells them apart may be missing. Equal values may be shown once. Values without a mark were called inactive. Records with an inconclusive call do not appear. A call without a number means that no potency is given here. Activity calls are given as the source filed them. Unless noted, the call rests on the fitted dose curve; in most records, active means well fitted curve in the direction sought with a large enough effect; inconclusive means small, poorly fitted or top-dose-only effect, or another doubt; inactive means no such curve, though single readings can be large; an effect the other way counts as inactive or inconclusive.
# Assays:
# [1] = S16 Schwann cell viability assay (CellTiter-Glo assay) (AID 624031); further: nearly all actives have a fitted effect of over 70% in size; further: potency means the concentration at half of the fitted maximal effect
# Summary of the method: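 Concentration-effect curves come from CellTiter-Glo luminescence of S16 rat Schwann cells after 24 h compound exposure. Each reading was normalized to DMSO wells (0%) and wells without cells, and curves were ranked by r2 and response magnitude.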
# [2] = S16 Schwann cell PMP22 intronic element firefly luciferase assay (AID 624032); further: nearly all actives have a fitted effect of over 30% in size; further: potency means the concentration at half of the fitted maximal effect
# Summary of the method: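 Luciferase reporter of PMP22 intronic-element expression in stably transfected S16 rat Schwann cells, read by ONE-Glo luminescence after 24 h compound exposure at 37 C. Activity scaled between DMSO (0%) and positive-control PTC124; concentration-effect curves quality-classified.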
# [3] = S16 Schwann cell PMP22 intronic element beta-lactamase assay (AID 624044; calls by dose curve; further: nearly all actives have a fitted effect of over 15% in size; further: potency means the concentration at half of the fitted maximal effect)
# Summary of the method: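 Rat S16 Schwann cells with beta-Lac driven by a PMP22 intronic element, compound-treated 24 h at 37 °C. LiveBLAzer FRET B/G read: 460 nm normalized to potassium clavulanate vs DMSO; 535 nm FRET as viability; concentration-effect curves classified.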
# [4] = qHTS assay for small molecule agonists of the antioxidant response element (ARE) signaling pathway (AID 651741; active means well fitted activation curve with a large enough effect in the signal ratio; the % refers to the signal ratio; further: potency means the concentration at half of the fitted maximal effect)
# Summary of the method: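 Seeding 2,000 ARE-bla HepG2 cells per well preceded a 5 h incubation at 37 C/5% CO2 and a 16 h compound exposure at 37 C. Beta-lactamase reporter activity was then quantified by fluorescence after 2 h with LiveBLAzer B/G FRET substrate.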
# [5] = qHTS assay for small molecule activators of the p53 signaling pathway (AID 651743; active means well fitted activation curve with a large enough effect in the signal ratio, not every such curve was filed as active; the % refers to the signal ratio; further: series mostly up to about 92 µM); details: HCT-116 p53RE-bla, beta-lactamase FRET ratio, 16 h; activation: hits give high values
# Summary of the method: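 Screen for p53 pathway agonists uses stably transfected p53RE-bla HCT-116 cells, 4,000 per well, treated 16 h at 37 C with compounds in DMSO.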
# [6] = qHTS assay for small molecule activators of the nuclear factor-kappa B (NF-kB) signaling pathway (AID 651749; active means well fitted activation curve with a large enough effect in the signal ratio; the % refers to the signal ratio; further: series mostly up to about 77 µM); details: NF-kB-bla ME-180 cells, beta-lactamase FRET ratio, 16 h; hits give high values
# Summary of the method: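 Stably transfected ME-180 line; NF-kB response element upstream of beta-lactamase. Treatment: compound or DMSO, 16 hr. Detection: fluorescent FRET substrate.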
# [7] = qHTS assay for small molecule disruptors of the mitochondrial membrane potential - 1 hr assay (AID 651754; calls by dose curve; further: nearly all actives have a fitted effect of over 35% in size; further: potency means the concentration at half of the fitted maximal effect)
# Summary of the method: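 HepG2 cells, attached overnight at 37C, were exposed to compound or DMSO vehicle for 1 hr at 37C, 5% CO2, then stained with Mito-MPS dye for 30 min. Red aggregate versus green monomer fluorescence reports membrane potential.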
# [8] = qHTS assay for small molecule disruptors of the mitochondrial membrane potential - 5 hr assay (AID 651755; calls by dose curve; further: nearly all actives have a fitted effect of over 40% in size; further: potency means the concentration at half of the fitted maximal effect)
# Summary of the method: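 HepG2, 2,000 cells/well, overnight attach; cpd or DMSO 5 hr, 37C/5% CO2; Mito-MPS 30 min 37C; fluor 490/535 + 540/590 nm.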
# [9] = biological target: Tumor necrosis factor (Homo sapiens) (UniProt P01375); test: qHTS assay to identify small molecules that stimulate Tumor Necrosis Factor-alpha (TNF-alpha) secretion (AID 651757; active means well fitted curve in the direction sought with a large enough effect in the signal ratio; the % refers to the signal ratio)
# Sequence of Tumor necrosis factor (Homo sapiens) (P01375 whole entry, looked up): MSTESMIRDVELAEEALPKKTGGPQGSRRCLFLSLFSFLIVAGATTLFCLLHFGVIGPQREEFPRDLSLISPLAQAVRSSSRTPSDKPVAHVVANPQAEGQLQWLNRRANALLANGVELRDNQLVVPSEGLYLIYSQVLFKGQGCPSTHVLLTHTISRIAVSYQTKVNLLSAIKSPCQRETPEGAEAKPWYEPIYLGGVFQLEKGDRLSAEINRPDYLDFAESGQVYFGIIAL
# Summary of the method: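 THP-1 cells were exposed to compounds for 17 hrs at 37 C, after which secreted TNF-alpha was measured by homogeneous HTRF (TR-FRET) using cryptate- and XL665-labeled anti-TNF-alpha antibodies, read after 3 hr at room temperature.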
# [10] = biological target: Glucagon-like peptide 1 receptor (Homo sapiens) (UniProt P43220); test: qHTS of GLP-1 Receptor Agonists: LOPAC Validation (AID 624148);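 further: luminescence from a luciferase reporter switched on by cAMP; higher luminescence signal means agonism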
# Sequence of Glucagon-like peptide 1 receptor (Homo sapiens) (P43220 whole entry, looked up): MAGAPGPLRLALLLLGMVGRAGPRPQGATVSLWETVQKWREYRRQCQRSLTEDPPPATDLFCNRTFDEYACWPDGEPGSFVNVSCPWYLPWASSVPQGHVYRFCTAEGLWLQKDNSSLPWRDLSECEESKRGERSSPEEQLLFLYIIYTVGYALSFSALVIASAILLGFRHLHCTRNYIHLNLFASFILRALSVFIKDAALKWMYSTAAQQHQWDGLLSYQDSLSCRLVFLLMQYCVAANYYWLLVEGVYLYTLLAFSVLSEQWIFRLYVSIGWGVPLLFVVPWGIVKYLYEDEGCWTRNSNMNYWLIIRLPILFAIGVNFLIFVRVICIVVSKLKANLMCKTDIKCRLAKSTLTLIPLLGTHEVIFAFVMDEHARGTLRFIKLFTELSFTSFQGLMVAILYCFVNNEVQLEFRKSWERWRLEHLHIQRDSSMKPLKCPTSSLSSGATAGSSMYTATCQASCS
# Summary of the method: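 Agonism scored as increased luciferase luminescence driven by cAMP in HEK293 clones carrying GLP-1R. Cells settled 12 hours, received compound for 4-6 hr at 37 deg C, 5% CO2, and were read after 12 min detection reagent at RT.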
# [11] = qHTS of Nrf2 Activators: LOPAC Validation (AID 624149)
# Summary of the method: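 AREc32 cells carrying an ARE-driven firefly luciferase were grown overnight in OPTI-MEM with 5% FBS, then exposed to compounds for 24 hr at 37 deg C. Luciferase signal was read after 30 min with Steady-Glo at RT.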
# [12] = biological target: Glutaminase kidney isoform, mitochondrial (Homo sapiens) (UniProt O94925); test: qHTS for Inhibitors of Glutaminase (GLS): LOPAC Validation (AID 624146); further: nearly all actives have a fitted effect of over 60% in size; further: potency means the concentration at half of the fitted maximal effect
# Sequence of Glutaminase kidney isoform, mitochondrial (Homo sapiens) (O94925 whole entry, looked up, canonical isoform): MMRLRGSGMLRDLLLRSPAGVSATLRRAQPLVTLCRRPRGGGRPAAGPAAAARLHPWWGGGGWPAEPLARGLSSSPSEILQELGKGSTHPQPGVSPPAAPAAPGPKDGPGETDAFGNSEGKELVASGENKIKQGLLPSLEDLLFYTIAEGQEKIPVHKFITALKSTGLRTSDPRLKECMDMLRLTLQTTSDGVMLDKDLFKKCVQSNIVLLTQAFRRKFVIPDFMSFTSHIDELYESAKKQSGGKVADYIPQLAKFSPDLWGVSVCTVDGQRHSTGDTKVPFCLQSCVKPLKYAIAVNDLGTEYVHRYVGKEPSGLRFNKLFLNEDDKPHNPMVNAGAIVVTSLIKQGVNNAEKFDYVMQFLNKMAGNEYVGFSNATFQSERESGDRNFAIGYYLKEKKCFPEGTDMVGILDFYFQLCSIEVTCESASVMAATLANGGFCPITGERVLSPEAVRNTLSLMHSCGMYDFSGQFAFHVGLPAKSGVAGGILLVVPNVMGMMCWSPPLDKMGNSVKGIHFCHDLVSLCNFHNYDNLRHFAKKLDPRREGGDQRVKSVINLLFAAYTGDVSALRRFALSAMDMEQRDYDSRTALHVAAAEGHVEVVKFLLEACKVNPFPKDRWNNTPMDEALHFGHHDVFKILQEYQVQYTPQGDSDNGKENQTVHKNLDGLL
# Summary of the method: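 Two-point fluorescence kinetic (t0, 30 min RT) for hKGA; glutamate detected via glutamate oxidase–HRP–Amplex Red. Substrate: 1 mM L-glutamine solution; buffer 45 mM KH2PO4, pH 8.2.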
# [13] = qHTS of Trypanosoma Brucei Inhibitors: LOPAC Validation (AID 624147)
# Summary of the method: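 Assay buffer: 50 mM TEA pH 7.2, 100 mM KCl, 10 mM MgCl2, 0.05% BSA, 0.01% Tween-20. Pyruvate kinase from T. brucei plus substrate met compound, then ADP (130 uM final). Luminescence was read post 45 min RT.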
# [14] = HTS Assay for Allosteric Antagonists of the Human D2 Dopamine Receptor: Hit Validation in HTRF (AID 624455);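 further: stable D1 dopamine receptor cell line scored for blocking the D1 response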
# Summary of the method: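 Hits were examined in an HTRF assay using cells stably expressing the D1 dopamine receptor, scoring inhibition of the D1-mediated response. The preceding primary screen tracked calcium flux after an EC80 dopamine addition in force-coupled, inducible Hek293 Trex D2 cells.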
# [15] = Cytotoxicity counterscreen for NFkB agonists and antagonists (AID 624476);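 further: cells exposed to compound for 48 hours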
smiles,measurement,setting,value
CCCC1CCCCN1 (centres undefined),Potency,[1],inactive
same,Potency,[2],inactive
CC(C)(C)NCC(O)c1cc(Cl)c(N)c(Cl)c1 (centres undefined),Potency,[1],inactive
Clc1cccc(N2CCNCC2)c1,Potency,[1],inactive
same,Potency,[2],inactive
CC(C)=CC1C(C(=O)OCc2cccc(Oc3ccccc3)c2)C1(C)C (centres undefined),Potency,[1],inactive
same,Potency,[2],inactive
same,Potency,[3],inactive
Oc1ccc(Cl)cc1Cc1ccccc1,Potency,[1],inactive
same,Potency,[2],inactive
same,Potency,[3],inactive
same,Potency,[4],54.5 µM (active) and 42.2 µM (active)
same,activation,[5],-3.88% and -4.49%
same,activation,[6],-0.62% and 0.873%
same,Potency,[7],18.8 µM (active)
same,Potency,[8],21.1 µM (active)
same,outcome,[9],inactive
CN(C)CCc1ccc(O)cc1,Potency,[1],inactive
same,Potency,[2],inactive
CC[C@@H](CO)NC(=O)[C@@H]1C=C2c3cccc4c3c(cn4C)C[C@H]2N(C)C1,Potency,[1],inactive
same,Potency,[2],inactive
same,Potency,[3],inactive
same,outcome,[10],inactive
same,outcome,[11],inactive
CC(=O)Nc1cc([As](=O)(O)O)ccc1O,Potency,[1],inactive
same,Potency,[2],inactive
C=C1CC[C@@]2(O)[C@H]3Cc4ccc(O)c5c4[C@@]2(CCN3CC2CC2)[C@H]1O5,Potency,[1],inactive
same,Potency,[2],inactive
O=P1(NCCCl)OCCCN1CCCl (centres undefined),Potency,[1],inactive
same,Potency,[2],inactive
same,Potency,[3],inactive
CC(C)(N)Cc1ccc(Cl)cc1,Potency,[1],inactive
same,Potency,[2],inactive
CCN(CC)CCN1C(=O)CN=C(c2ccccc2F)c2cc(Cl)ccc21,Potency,[1],inactive
same,Potency,[2],inactive
same,Potency,[3],inactive
O=C(NC(O)C(Cl)(Cl)Cl)NC(O)C(Cl)(Cl)Cl (centres undefined),Potency,[1],inactive
same,Potency,[2],inactive
CN1CCc2cccc3c2[C@H]1Cc1ccc(O)c(O)c1-3,Potency,[1],32.2 µM (active)
CN1C(=S)CN=C(c2ccccc2)c2cc(Cl)ccc21,Potency,[1],inactive
same,Potency,[2],inactive
same,Potency,[3],inactive
CC(=O)[C@H]1CC[C@H]2[C@@H]3CC[C@H]4C[C@](C)(O)CC[C@]4(C)[C@H]3CC[C@]12C,Potency,[1],inactive
same,Potency,[2],inactive
same,Potency,[3],inactive
same,Potency,[12],inactive
same,outcome,[13],inactive
same,outcome,[10],inactive
same,outcome,[11],inactive
same,Potency,[14],inactive
NP(N)(=O)NC(=O)c1ccc(F)cc1,Potency,[1],inactive
same,Potency,[2],inactive
FC(F)(F)c1cccc(C2=CCN(CCc3ccc4ccccc4c3)CC2)c1,Potency,[1],inactive
same,Potency,[2],inactive
C#CCOC(C(=O)OCCN(C)C)(c1ccccc1)c1ccccc1,Potency,[1],inactive
same,Potency,[2],inactive
same,Potency,[3],inactive
Cc1ncc(CNC(=O)N(CCCl)N=O)c(N)n1,Potency,[1],inactive
same,Potency,[2],inactive
same,Potency,[3],inactive
same,Potency,[12],inactive
same,outcome,[13],inactive
same,outcome,[10],inactive
same,outcome,[11],inactive
same,Potency,[14],inactive
CCC(C(N)=O)N1CCCC1=O (centres undefined),Potency,[1],inactive
same,Potency,[2],inactive
CC(C)NCC(O)c1ccccc1Cl (centres undefined),Potency,[1],inactive
same,Potency,[2],inactive
CCOP(=S)(OCC)Oc1cc(C)nc(C(C)C)n1,Potency,[1],inactive
same,Potency,[2],inactive
same,Potency,[3],inactive
same,Potency,[4],inactive
same,activation,[5],-0.592% and 3.54%
same,activation,[6],-0.534% and -0.189%
same,Potency,[7],inactive
same,Potency,[8],inactive
same,outcome,[9],inactive
CCC(COC(=O)c1cc(OC)c(OC)c(OC)c1)(c1ccccc1)N(C)C (centres undefined),Potency,[1],inactive
same,Potency,[2],inactive
same,Potency,[3],inactive
COc1ccccc1N1CCNCC1,Potency,[1],inactive
same,Potency,[2],inactive
same,Potency,[3],inactive
same,Potency,[12],inactive
same,outcome,[13],inactive
same,outcome,[10],inactive
same,outcome,[11],inactive
same,Potency,[14],inactive
CC1NCCOC1c1ccccc1 (centres undefined),Potency,[1],inactive
same,Potency,[2],inactive
Cc1ccc(S(=O)(=O)N[C@@H](CCCCN)C(=O)CCl)cc1,Potency,[1],inactive
same,Potency,[2],inactive
same,Potency,[3],inactive
same,outcome,[13],inactive
same,outcome,[10],inactive
same,outcome,[11],inactive
same,Potency,[14],inactive
CC[N+]1(C)CCCC(OC(=O)C(O)(c2ccccc2)c2ccccc2)C1 (centres undefined),Potency,[1],inactive
Cc1ccc(-c2nc3ccc(C)cn3c2CC(=O)N(C)C)cc1,Potency,[1],inactive
same,Potency,[2],inactive
same,Potency,[3],inactive
Cc1cccc(C)c1NC1=NCCCS1,Potency,[1],inactive
same,Potency,[2],inactive
same,Potency,[3],inactive
same,Potency,[12],inactive
same,outcome,[13],inactive
same,outcome,[10],inactive
same,outcome,[11],inactive
same,Potency,[14],inactive
CN1CCN(C(=O)O[C@H]2c3nccnc3C(=O)N2c2ccc(Cl)cn2)CC1,Potency,[1],inactive
same,Potency,[2],inactive
CCN(C(C)=O)c1cccc(-c2ccnc3c(C#N)cnn23)c1,Potency,[1],inactive
same,Potency,[2],inactive
O=[N+]([O-])c1cc([As](=O)(O)O)ccc1O,Potency,[1],inactive
same,Potency,[2],inactive
same,Potency,[3],inactive
CC[N+](CC)(CC)CC,Potency,[1],inactive
CC1OC(C)OC(C)O1 (centres undefined),Potency,[1],inactive
same,Potency,[2],inactive
same,Potency,[3],inactive
NCCc1cc(O)c(O)cc1O,Potency,[1],inactive
same,Potency,[2],inactive
same,Potency,[3],inactive
CC(C)CC(N(C)C)C1(c2ccc(Cl)cc2)CCC1 (centres undefined),Potency,[1],inactive
same,Potency,[2],inactive
same,Potency,[3],inactive
CCOC(=O)C1(c2ccccc2)CCN(CCC(C#N)(c2ccccc2)c2ccccc2)CC1,Potency,[1],inactive
N#CC(C#N)=Cc1ccc(O)c(O)c1,Potency,[1],inactive
same,Potency,[12],0.355 µM (active)
same,outcome,[13],inactive
same,outcome,[10],inactive
same,outcome,[11],inactive
same,Potency,[14],inactive
O=C1NCN(c2ccccc2)C12CCN(CC1COc3ccccc3O1)CC2 (centres undefined),Potency,[3],inactive
same,Potency,[12],inactive
same,outcome,[13],inactive
same,outcome,[10],inactive
same,outcome,[11],inactive
same,Potency,[14],inactive
CCC1(C2=NCCN2)Cc2ccccc2O1 (centres undefined),Potency,[1],inactive
same,Potency,[2],inactive
same,outcome,[13],inactive
same,outcome,[10],inactive
same,outcome,[11],inactive
same,Potency,[14],inactive
COc1cc([C@@H]2c3cc4c(cc3[C@H](O)[C@H]3COC(=O)[C@H]23)OCO4)cc(OC)c1OC,Potency,[2],0.0128 µM (active)
same,Potency,[3],0.0224 µM (active)
same,Potency,[15],inactive
